Compound activity from PubChem BioAssay.
HPGD block = qHTS Assay for Inhibitors of HPGD (15-Hydroxyprostaglandin Dehydrogenase). AID 894, 2007. 15-hydroxyprostaglandin dehydrogenase [NAD(+)] (Homo sapiens), P15428. purified HPGD, NADH fluorescence kinetic, PGE2 substrate. Potency, µM, for inactives: at the top dose activity change, negative = inhibition, usual class: inhibitors. 150,000 compounds, 4.3% hits; active = well fitted inhibition curve with a large enough effect, not every such curve was filed as active; inconclusive = small, poorly fitted or top-dose-only effect, or another doubt; inactive = no such curve, though single readings can be large or run the other way
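20 nM HPGD preincubated 15 min at room temperature with compound in 50 mM Tris-HCl pH 8, 0.01% Tween 20. Started with 1 mM NAD+ and 30 uM prostaglandin E2; NADH fluorescence (360/450 nm) read 5 times over 30-s intervals, last minus first.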
Tau fibril ThT = qHTS for Inhibitors of Tau Fibril Formation, Thioflavin T Binding. recombinant tau K18 P301L, heparin-induced fibrillization, ThT fluorescence. Potency, µM (highest dose often 57.4 µM), inactives show at the highest dose activity, negative = inhibition, usual class: inhibitors. 270,000 compounds, 2.1% hits. AID 1460, 2008; note: nearly all actives have a fitted effect of over 55% in size
Target sequence (P10636 561-689 P618L limits assumed): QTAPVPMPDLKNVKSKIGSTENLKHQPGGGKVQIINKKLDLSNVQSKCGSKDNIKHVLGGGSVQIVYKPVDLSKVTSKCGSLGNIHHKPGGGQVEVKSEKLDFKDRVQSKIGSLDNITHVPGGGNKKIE
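Fibril formation assay: tau K18 P301L at 15 uM with trace Alexa 594 label, heparin inducer 20 uM, pH 7 sodium acetate buffer, 37 C for 6 hr; endpoint ThT signal.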
Tau fluor cs = Counterscreen qHTS for Inhibitors of Tau Fibril Formation, Fluorescence Polarization; Potency, µM (top dose mostly 57.7 µM), for the others: at the top dose activity change, negative = decrease; 280,000 compounds, 0.93% hits; tau K18 P301L Alexa594 fluorescence, heparin fibrillization; note: nearly all actives have a fitted effect of over 55% in size
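Human tau K18 P301L (15 uM unlabeled, 0.24 uM Alexa 594-labeled) in 100 mM sodium acetate pH 7 with 20 uM heparin, 6 hr at 37 C. ThT 30 uM added, 1 hr ambient; Alexa 594 FP and total fluorescence read at 555/632 nm.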
NPSR antagonist = qHTS Assay for Antagonists of the Neuropeptide S Receptor: cAMP Signal Transduction; CHO-NPSR cells, cAMP TR-FRET, antagonist mode; AID 1461, 2008; Potency, µM (doses to about 38.3 µM), without a hit: at the top dose activity change, negative = inhibition, actives largely listed as inhibitors; 220,000 compounds, 1% hits; note: nearly all actives have a fitted effect of over 50% in size
Tau fibril FP = qHTS for Inhibitors of Tau Fibril Formation, Fluorescence Polarization; Microtubule-associated protein tau (Homo sapiens), P10636; K18 P301L tau heparin fibrillization, Alexa594 FP, 6 h; Potency, µM (series often up to 57.7 µM), inactives show at the top dose activity, negative = inhibition, usual class: inhibitors; 280,000 compounds, 0.39% hits; note: nearly all actives have a fitted effect of over 55% in size
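Compound effects on tau fibrillization are measured by Alexa 594 fluorescence polarization (ex 555, em 632 nm). K18 P301L tau is used at 15 uM with 0.24 uM labeled tracer, and 20 uM heparin induces aggregation over 6 hr at 37 C.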
ALDH1A1 inh = qHTS Assay for Inhibitors of Aldehyde Dehydrogenase 1 (ALDH1A1); Aldehyde dehydrogenase 1A1 (Homo sapiens), P00352; Purified ALDH1A1, NADH fluorescence, propionaldehyde substrate; Potency, µM (titrated, usually from 75.3 µM), without a hit: at the top dose activity, negative = inhibition, usual class: inhibitors; 220,000 compounds, 7.3% hits; AID 1030, 2008; active = well fitted inhibition curve with a large enough effect, not every such curve was filed as active; inconclusive = small, poorly fitted or top-dose-only effect, or another doubt; inactive = no such curve, though single readings can be large or run the other way;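 note: plate controls were no enzyme wells and a reference inhibitor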
Target sequence (P00352 whole entry, looked up): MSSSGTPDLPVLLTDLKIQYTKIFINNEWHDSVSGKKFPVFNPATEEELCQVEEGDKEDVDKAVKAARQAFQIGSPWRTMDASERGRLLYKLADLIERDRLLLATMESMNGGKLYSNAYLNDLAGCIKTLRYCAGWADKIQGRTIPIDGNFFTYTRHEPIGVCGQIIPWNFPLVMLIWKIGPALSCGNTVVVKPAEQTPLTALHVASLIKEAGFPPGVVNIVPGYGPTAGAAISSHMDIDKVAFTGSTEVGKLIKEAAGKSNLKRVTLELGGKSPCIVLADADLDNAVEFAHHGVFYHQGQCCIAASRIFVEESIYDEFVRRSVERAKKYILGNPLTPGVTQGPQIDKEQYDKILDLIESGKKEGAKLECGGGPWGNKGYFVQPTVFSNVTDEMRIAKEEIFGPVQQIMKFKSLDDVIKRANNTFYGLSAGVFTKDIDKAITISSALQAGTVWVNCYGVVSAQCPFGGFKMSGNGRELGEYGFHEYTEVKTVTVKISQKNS
* hit, by the source's call; ? = inconclusive; / = not tested or not shown; [ ] = remark or other dose. This is a sample that favours compounds with a hit; in the whole collection about 9.5% have one here. Unless noted, calls come from the whole dose curve; as a rule, active = well fitted curve in the direction sought with a large enough effect; inconclusive = small, poorly fitted or top-dose-only effect, or another doubt; inactive = no such curve, though single readings can be large; an effect the other way counts as inactive or inconclusive. Unless noted, % is set by controls: 0 for no effect and ±100 for the full control effect; potency is the fitted concentration of half-maximal effect.

SMILES	HPGD block	Tau fibril ThT	Tau fluor cs	NPSR antagonist	Tau fibril FP	ALDH1A1 inh
Cc1ccc(C(=O)Nc2ccc3c(c2)N(C)C(=O)c2ccccc2S3)cc1F	/	-0.1%	?	/	?	/
CCOc1ccc(-c2[nH]ncc2-c2ccc(OC)c(OC)c2)c(O)c1	?	8.9%	1.3%	-28.8%[46.1 µM]	1.1%	?
CCn1c(SCc2ccc(C(=O)OC)o2)nc2sc3c(c2c1=O)CCCC3	-9.5%	-16.3%	-12.6%	-21.3%[46.1 µM]	2.8%	-7.5%
Cc1cc(C)cc(-n2ccnc2SCC(=O)Nc2ccccc2F)c1	/	-7.3%	-15.5%	/	-12.6%	/
COc1ccc2c(C)cc(SCC(=O)N3CCOCC3)nc2c1	-21.8%	-11.4%	-2.0%	5.8%[46.1 µM]	5.3%	22.4µM*
N#CC1=C2SCN(Cc3ccco3)CN2C(=O)CC1c1c(F)cccc1Cl (centres undefined)	17.8µM*	7.08µM*	-29.0%	-9.4%[46.1 µM]	?	8.91µM*
COc1ccc(CCC(=O)N2CCN(S(=O)(=O)c3ccc4ccccc4c3)CC2)cc1	-18.9%	-18.9%	-19.8%	-24.1%[46.1 µM]	-1.9%	14.1µM*
O=C(N/N=C/c1ccc(N2CCOCC2)cc1)c1ccc(O)cc1	/	5.01µM*	-20.8%	12.2%	8.8%	?
Cc1ccc(CNC(=O)CSc2ccc(-c3ccco3)nn2)cc1	-24.4%	-7.7%	-2.3%	13.5%	1.7%	14.1µM*
CCOC(=O)c1c(C)c(C)n(Cc2cccc(OC)c2OC)c1C	-7.0%	25.1µM*	-26.9%	-11.2%	?	10.7%
CCN(CC)S(=O)(=O)c1ccc(N2CCOCC2)c(NC(=O)Cc2ccc(Cl)cc2)c1	/	-16.6%	-22.8%	1.0%[46.1 µM]	-2.7%	25.1µM*
O=C1N/C(=N/O)S/C1=C/c1cccnc1	/	10.6%	4.4%	-2.4%	3.7%	-12.0%
COc1ccc(S(=O)(=O)NCC2CCCN(C(=O)C=C(C)C)C2)cc1 (centres undefined)	/	-13.9%	-15.6%	-12.8%	0.3%	4.47µM*
O=C(O)c1ccccc1C(=O)NNc1ccc(F)cc1	?	?	-5.3%	-3.6%[46.1 µM]	-7.7%	7.94µM*
CCOC(=O)c1[nH]c(C)c(CCC(=O)N2CCN(c3cc(Cl)ccc3C)CC2)c1C	/	?	-12.8%	/	3.8%	/
CCN(CC)c1ccc(/C=C(/C#N)c2nc3ccc(C)cc3[nH]2)c(OC(C)C)c1	?	?	?	?	10.6%	4.0%
COc1ccc(C(=O)/C=C/Nc2ccc(S(=O)(=O)Nc3cccc(C(C)=O)c3)cc2)cc1	?	?	?	16.3%	?	?
CCN(CC)S(=O)(=O)c1ccc(N2CCCCC2)c(C(=O)Nc2ccccc2N2CCOCC2)c1	-14.2%	-7.0%	-8.8%	?	3.3%	-6.3%
CCc1ccc(S(=O)(=O)/N=C2\C=CC(=O)c3ccccc32)cc1	/	17.8µM*	?	-14.4%	?	?
CCOc1cccc2cc(C(=O)NCCC3=CCCCC3)c(=O)oc12	/	?	-24.3%	-3.9%	2.7%	25.1µM*
O=C(O)c1cc(NS(=O)(=O)c2ccc(N3CCOCC3)c([N+](=O)[O-])c2)cc(C(=O)O)c1	-2.5%	-1.9%	8.3%	-4.5%[46.1 µM]	5.0%	7.2%
O=C(c1ccc(Br)cc1)N1CCCC1	7.94µM*	-0.2%	3.5%	-2.4%[46.1 µM]	0.9%	-6.7%
COc1cc(/C=C(/C#N)c2nc3ccccc3c(=O)[nH]2)ccc1O	14.1µM*	?	-16.3%	-19.7%	13.6%	-0.7%
COc1cccc(C2=CC(c3cc(OC)ccc3OC)n3nnnc3N2)c1 (centres undefined)	-13.4%	-17.6%	-6.0%	-9.1%[46.1 µM]	5.5%	25.1µM*
O=S(=O)(Oc1ccccc1/C=N/n1cnnc1)c1ccccc1	/	-4.8%	-0.7%	7.4%	-2.9%	22.4µM*
SMILES	HPGD block	Tau fibril ThT	Tau fluor cs	NPSR antagonist	Tau fibril FP	ALDH1A1 inh
O=C(c1ccccc1)c1coc2ccc(O)c(Cl)c12	14.1µM*	7.6%	-12.3%	-27.3%[46.1 µM]	4.7%	?
C/C(=N\N(Cc1ccccc1)c1ccccc1)c1ccncc1	/	?	-16.7%	-22.8%	12.2%	3.8%
Cc1ccc(N2C(=O)CC(N(CCc3ccccc3)C(=S)Nc3ccc(N(C)C)cc3)C2=O)cc1 (centres undefined)	-15.1%	-8.6%	?	-29.1%[46.1 µM]	3.8%	28.2µM*
CC(C)=CCC/C(C)=C/CO/N=C1/C[C@@H](O)[C@@H](O)[C@@H]2[C@@H]3C(=O)N(C4CCCCC4)C(=O)[C@H]3CC[C@H]12	/	-4.1%[11.5 µM]	-3.2%[11.6 µM]	/	4.4%[11.6 µM]	-1.8%[13.5 µM]
Cc1ccc(OCc2nc(C#N)c(NCCc3ccccc3)o2)cc1	/	?	?	/	-3.6%	/
CCc1ccc(NC(=O)CCNS(=O)(=O)c2cccc3nonc23)cc1	-0.1%	-12.1%	-14.0%	-9.9%[46.1 µM]	5.0%	22.4µM*
Cc1cc(C)cc(NC(=O)c2cc(C)nc3c2c(C)nn3-c2ccccc2)c1	/	-7.1%	-13.7%	/	?	/
COc1ccc(-c2nc3scc(CCNS(=O)(=O)c4ccc5c(c4)OCCO5)n3n2)cc1	/	4.5%	-18.6%	/	-5.4%	/
O=C(CSC1=NCCS1)NC(NC(=O)CSC1=NCCS1)c1ccccc1	/	-15.2%	-6.6%	-7.6%	-6.1%	5.4%
COc1ccc(OCCSc2nnc(Cc3cccc4ccccc34)n2N)cc1	22.4µM*	7.8%	5.7%	-1.7%	3.5%	?
COc1ccc(Cl)cc1NC(=O)Cn1cccc1	-16.3%	-4.3%	-8.2%	10.0%[46.1 µM]	0.7%	12.6µM*
O=S(=O)(N/N=C/c1ccc(N2CCOCC2)cc1)c1ccccc1	/	4.8%	-0.1%	-9.0%	7.3%	10µM*
CSc1ccc2[nH]c(=O)cc(C)c2c1	?	?	-7.6%	16.8%[46.1 µM]	-5.3%	?
Cn1c(SCC(=O)c2ccccc2)nnc1-c1ccco1	-7.6%	-14.4%	-4.8%	-6.4%[46.1 µM]	-1.1%	?
Cc1cccc(N2CCn3c2nc2c3c(=O)n(CCCc3ccccc3)c(=O)n2C)c1	/	?	-19.6%	/	3.9%	/
COc1cc(/C=N/n2cnnc2)ccc1OS(=O)(=O)c1ccccc1[N+](=O)[O-]	-20.2%	-11.5%	-16.9%	4.9%	-4.0%	-12.4%
COC(=O)N/N=C/c1cn(Cc2ccccc2Cl)c2ccccc12	-10.7%	-15.3%	?	-24.5%	10.3%	-4.3%
CCC(C)NC(=O)COc1ccccc1[N+](=O)[O-] (centres undefined)	-8.1%	-1.2%	0.7%	12.7%	-1.6%	8.1%
Cc1ccc(CNC(=O)C2CC(c3ccccc3F)=NO2)cc1 (centres undefined)	/	4.0%	0.3%	10.7%	5.1%	/
